According to PMC9838217, “Structure of SALL4 zinc finger domain reveals link between AT-rich DNA binding and Okihiro syndrome”:
Residue numbers refer to the chain shown, from its start.

Key:
Assay in all cases: HT-SELEX; high values mean tight binding
Conditions in all cases: protein: recombinant; vector His6-GST; dsDNA, one strand shown
SALL4 ZFC4 WT (HT-SELEX) = target: T1, SALL4 ZFC4 WT (HT-SELEX) (Mus musculus, UniProt Q8BX22 870-940)
T1 sequence: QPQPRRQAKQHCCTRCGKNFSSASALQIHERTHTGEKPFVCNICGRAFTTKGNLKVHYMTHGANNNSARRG
In short: (§1)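 Binding signal is expressed as fold change in each canonical k-mer's read fraction over the initial random library. To obtain it, 1 µg of purified recombinant mouse SALL4 zinc finger cluster 4 (residues 870–940) was incubated for 10 min at room temperature with library DNA (1.5 µg first cycle, 200 ng later cycles) in 100 µl of 10 mM Tris–HCl pH 7.5, 50 mM NaCl, poly(dI-dC) and DTT. Ni2+ bead-captured complexes went through washing, PCR amplification and reselection for up to 6 cycles, in triplicate, before MiSeq sequencing and scanning for 6-mers.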

[1] = target: T2, SALL4 ZFC4 R900W (HT-SELEX) (Mus musculus, UniProt Q8BX22 870-940, R900W)
T2 sequence: T1 sequence with R31W
In short: as §1

[2] = target: T3, SALL4 ZFC4 G921D (HT-SELEX) (Mus musculus, UniProt Q8BX22 870-940, G921D)
T3 sequence: T1 sequence with G52D
In short: as §1

Row | Sequence | binding signal (SALL4 ZFC4 WT (HT-SELEX)) | binding signal [1] | binding signal [2]
1 | CTGAAA | 1.19 ± 0.0701 fold-change vs cycle 0 | 1.28 ± 0.0787 fold-change vs cycle 0 | 1.21 ± 0.0732 fold-change vs cycle 0
2 | ACAACG | 0.592 ± 0.0372 fold-change vs cycle 0 | 0.676 ± 0.029 fold-change vs cycle 0 | 0.769 ± 0.0401 fold-change vs cycle 0
3 | GGTCCA | 0.375 ± 0.0292 fold-change vs cycle 0 | 0.456 ± 0.0245 fold-change vs cycle 0 | 0.558 ± 0.0709 fold-change vs cycle 0
4 | AATTTA | 2.91 ± 0.251 fold-change vs cycle 0 | 2.35 ± 0.145 fold-change vs cycle 0 | 2.04 ± 0.225 fold-change vs cycle 0
5 | ACCTGC | 0.368 ± 0.0272 fold-change vs cycle 0 | 0.391 ± 0.01 fold-change vs cycle 0 | 0.516 ± 0.075 fold-change vs cycle 0
6 | GCTTCA | 0.635 ± 0.0338 fold-change vs cycle 0 | 0.769 ± 0.0139 fold-change vs cycle 0 | 0.8419 ± 0.0056 fold-change vs cycle 0
7 | CTACAC | 0.733 ± 0.0291 fold-change vs cycle 0 | 0.845 ± 0.0188 fold-change vs cycle 0 | 0.893 ± 0.0116 fold-change vs cycle 0
8 | AAAGGG | 0.754 ± 0.0569 fold-change vs cycle 0 | 0.891 ± 0.0422 fold-change vs cycle 0 | 0.879 ± 0.0118 fold-change vs cycle 0
9 | ACCGAA | 0.637 ± 0.01 fold-change vs cycle 0 | 0.698 ± 0.028 fold-change vs cycle 0 | 0.776 ± 0.0511 fold-change vs cycle 0
10 | ATGTAA | 2.3 ± 0.158 fold-change vs cycle 0 | 2.09 ± 0.134 fold-change vs cycle 0 | 1.83 ± 0.187 fold-change vs cycle 0
11 | GATTGA | 1.34 ± 0.0367 fold-change vs cycle 0 | 1.46 ± 0.0217 fold-change vs cycle 0 | 1.43 ± 0.0387 fold-change vs cycle 0
12 | CTGTCA | 0.753 ± 0.03 fold-change vs cycle 0 | 0.862 ± 0.0445 fold-change vs cycle 0 | 0.932 ± 0.0438 fold-change vs cycle 0
13 | ACTACT | 1.38 ± 0.0657 fold-change vs cycle 0 | 1.52 ± 0.107 fold-change vs cycle 0 | 1.43 ± 0.121 fold-change vs cycle 0
14 | AGATTG | 1.29 ± 0.0269 fold-change vs cycle 0 | 1.41 ± 0.0315 fold-change vs cycle 0 | 1.38 ± 0.0773 fold-change vs cycle 0
15 | CTCGAC | 0.348 ± 0.0179 fold-change vs cycle 0 | 0.396 ± 0.0285 fold-change vs cycle 0 | 0.539 ± 0.0655 fold-change vs cycle 0
16 | ACCGGT | 0.368 ± 0.0353 fold-change vs cycle 0 | 0.438 ± 0.0164 fold-change vs cycle 0 | 0.518 ± 0.0665 fold-change vs cycle 0
17 | AGGTAC | 0.804 ± 0.0355 fold-change vs cycle 0 | 0.942 ± 0.0186 fold-change vs cycle 0 | 0.9735 ± 0.00829 fold-change vs cycle 0
18 | CAAGAG | 0.839 ± 0.0412 fold-change vs cycle 0 | 1.03 ± 0.0313 fold-change vs cycle 0 | 1.015 ± 0.00973 fold-change vs cycle 0
19 | CTTCAA | 1.25 ± 0.0505 fold-change vs cycle 0 | 1.41 ± 0.0826 fold-change vs cycle 0 | 1.33 ± 0.122 fold-change vs cycle 0
20 | GGCTAA | 0.523 ± 0.0366 fold-change vs cycle 0 | 0.619 ± 0.0212 fold-change vs cycle 0 | 0.728 ± 0.0327 fold-change vs cycle 0
21 | CTCCGA | 0.382 ± 0.00698 fold-change vs cycle 0 | 0.433 ± 0.0122 fold-change vs cycle 0 | 0.589 ± 0.0734 fold-change vs cycle 0
22 | CATGAC | 0.822 ± 0.0546 fold-change vs cycle 0 | 0.938 ± 0.0407 fold-change vs cycle 0 | 1 ± 0.0669 fold-change vs cycle 0
23 | ACTCTG | 0.817 ± 0.0779 fold-change vs cycle 0 | 0.914 ± 0.0491 fold-change vs cycle 0 | 0.937 ± 0.0411 fold-change vs cycle 0
24 | ATAAGC | 1.34 ± 0.0651 fold-change vs cycle 0 | 1.21 ± 0.0666 fold-change vs cycle 0 | 1.22 ± 0.0552 fold-change vs cycle 0
25 | GACTCA | 0.768 ± 0.0401 fold-change vs cycle 0 | 0.889 ± 0.022 fold-change vs cycle 0 | 0.937 ± 0.0191 fold-change vs cycle 0
26 | GCCTTA | 0.573 ± 0.0273 fold-change vs cycle 0 | 0.685 ± 0.0271 fold-change vs cycle 0 | 0.783 ± 0.0268 fold-change vs cycle 0
27 | CGAGTC | 0.379 ± 0.0123 fold-change vs cycle 0 | 0.4362 ± 0.00406 fold-change vs cycle 0 | 0.578 ± 0.0547 fold-change vs cycle 0
28 | ATTCAC | 1.32 ± 0.0734 fold-change vs cycle 0 | 1.45 ± 0.0876 fold-change vs cycle 0 | 1.38 ± 0.121 fold-change vs cycle 0
29 | ATCACA | 1.39 ± 0.0936 fold-change vs cycle 0 | 1.48 ± 0.0843 fold-change vs cycle 0 | 1.43 ± 0.11 fold-change vs cycle 0
30 | CTAAAC | 1.16 ± 0.0729 fold-change vs cycle 0 | 1.33 ± 0.0737 fold-change vs cycle 0 | 1.27 ± 0.0849 fold-change vs cycle 0
